From PubChem BioAssay AID651911 (Vanderbilt Specialized Chemistry Center, 2012)
Active and inactive are the calls of the source. The rule behind the calls is not given here.

Biological target: Histone deacetylase 11 (Homo sapiens) (UniProt Q96DB2)
Test: HDAC11 deacetylase inhibition, profiling panel, selectivity assay for E-cadherin restoration project, biochemical, human (AID 651911)
Conditions: recombinant HDAC11, fluorogenic peptide deacetylation; series mostly up to 10 µM

Sequence of Histone deacetylase 11 (Homo sapiens) (Q96DB2 whole entry, looked up): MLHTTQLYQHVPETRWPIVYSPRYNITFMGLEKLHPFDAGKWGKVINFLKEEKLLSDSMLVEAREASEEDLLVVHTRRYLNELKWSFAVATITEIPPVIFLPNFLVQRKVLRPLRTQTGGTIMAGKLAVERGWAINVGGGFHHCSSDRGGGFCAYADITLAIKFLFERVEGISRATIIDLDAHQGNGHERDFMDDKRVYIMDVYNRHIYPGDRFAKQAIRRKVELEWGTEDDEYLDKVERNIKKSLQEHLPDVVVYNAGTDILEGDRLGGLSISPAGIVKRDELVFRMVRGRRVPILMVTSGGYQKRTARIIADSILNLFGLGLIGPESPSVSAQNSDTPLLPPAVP

O=C(NCCCNC(=O)c1ccc[nH]c1=O)c1cc(-c2ccccc2)on1
outcome: inactive
